For 38 compounds, growth inhibition results are on record in the supplement of paper PMC5641865, “A screen for kinase inhibitors identifies antimicrobial imidazopyridine aminofurazans as specific inhibitors of the Listeria monocytogenes PASTA kinase PrkA” (The Journal of Biological Chemistry, 2017).

Each structure is given as a SMILES string. Several values for one entry are separate records, joined by “and”; a condition that tells them apart may be missing. Equal values may be shown once. ± gives the standard deviation of the averaged measurements.
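Also: End-point A600 read in BHI broth at 37 °C with 2% DMSO, inhibition computed as (1 − OD with compound plus ceftriaxone ÷ OD with ceftriaxone only) × 100.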

The subject of this test is Listeria monocytogenes 10403S. Nature of the test: growth inhibition relative to ceftriaxone-alone control; higher = stronger potentiation of ceftriaxone growth inhibition. The conditions noted are these: 10 µM; ceftriaxone 1 ug/ml; 12 h.
Regarding `COc1cc2c(cc1Nc1nc(Nc3ccsc3C(N)=O)c3cc[nH]c3n1)N(C(=O)CN(C)C)CCC2(C)C`, the growth inhibition is -4.89 ± 0.71%.
For the compound `NC(=O)c1sc(-n2cnc3cc(C(F)(F)F)ccc32)cc1OCc1ccccc1Br`, the growth inhibition is -7.84 ± 1.8%.
The result for `NS(=O)(=O)c1ccc(N/N=C2\C(=O)Nc3ccc(Cl)cc32)cc1` reads -12.5 ± 11%; that for `CN(c1ccc(NC(=O)Nc2ccc(OC(F)(F)F)cc2)cc1)c1ccnc(Nc2cccc(S(N)(=O)=O)c2)n1`, -3.28 ± 2%.
`CC[C@H](CO)Nc1nc(NCc2ccccc2)c2ncn(C(C)C)c2n1` [Roscovitine (Seliciclib, CYC202)]: the growth inhibition was found to be 22.9 ± 22%.
The result for `Nc1nc(N)c2nc(-c3cccc(O)c3)cnc2n1` reads 8.99 ± 4.4%; that for `Cc1ccc(NC(=O)c2ccoc2)cc1-c1ccc(C(=O)NCC2CC2)cc1`, 16.8 ± 3.1%.
The result for `CC(C)(C)c1nc(-c2cccc(NS(=O)(=O)c3c(F)cccc3F)c2F)c(-c2ccnc(N)n2)s1` reads 56.2 ± 26%; that for `CN(C)Cc1cccc(N=C(c2ccccc2)c2c(O)[nH]c3cc(C(=O)N(C)C)ccc23)c1`, 26.5 ± 1.6%; that for `Nc1ncnc2occ(-c3ccc(NC(=O)Nc4cccc(C(F)(F)F)c4)cc3)c12`, -12.9 ± 3.5%.
As to `O=C(NCCCNc1nc(Nc2cccc(NC(=O)N3CCCC3)c2)ncc1I)c1cccs1`, the growth inhibition was -19.4 ± 21%.
The result for `N#Cc1c(O)c2c(-c3ccc(-c4ccccc4O)cc3)csc2[nH]c1=O` reads 40.8 ± 15%.
As for `Clc1ccc(-c2nn3ncccc3c2-c2ccnc(Nc3ccccc3)n2)cc1`, the figure is -7.12 ± 3.8%; as for `Cc1cc(C(C)Nc2ccccc2)c2nc(N3CCOCC3)cc(=O)n2c1` (stereo not drawn), 24.3 ± 9.5%; as for `COc1cc2ncn(-c3cc(O[C@H](C)c4ccccc4Cl)c(C(N)=O)s3)c2cc1OC`, -3.78 ± 5.6%.
The result for `CS(=O)(=O)CCNCc1ccc(-c2ccc3ncnc(Nc4ccc(OCc5cccc(F)c5)c(C(F)(F)F)c4)c3c2)o1` reads -12.1 ± 6.9%.
As for `O=C(c1ccc(/C=C/c2n[nH]c3ccccc23)cc1)N1CCNCC1`, the growth inhibition was determined as 7.15 ± 1.2%.
The result for `COc1cc(/C=N/Nc2ncnc3[nH]ncc23)ccc1O` reads 6.52 ± 10%.
The result for `O=C1NC(=O)C(c2ccccc2Cl)=C1Nc1cccc(O)c1` reads -3.8 ± 3.6%; that for `CN1CCN(Cc2ccc(-c3cc4ncnc(Nc5ccc(OCc6cccc(F)c6)c(Cl)c5)c4s3)o2)CC1`, 3 ± 2.7%; that for `Cc1cc(O)cc(C)c1/C=C/c1cncc(C(=O)OC(C)(C)C)c1`, -0.285 ± 0.11%.
The result for `Cc1ccc2c(-c3ccnc(Nc4ccc5c(c4)OCCO5)n3)c(-c3ccc(C(F)(F)F)cc3)nn2n1` reads -1.85 ± 0.84%.
As to `CCCCOc1c(C(=O)c2c(F)cc(C)cc2F)c[nH]c2nncc1-2`, the growth inhibition was -6.78 ± 8.6%.
As for `CCNC(=O)O[C@H]1CN[C@H](C#Cc2cc3ncnc(Nc4ccc(OCc5cccc(F)c5)c(Cl)c4)c3s2)C1`, the figure is 27.1 ± 33%; as for `COc1ccc2c(OCc3nnc4ccc(-c5ccccc5)nn34)ccnc2c1`, 11.6 ± 13%; as for `CC(C)=Cc1cccc2c1/C(=N/Nc1ccc(S(N)(=O)=O)cc1)C(=O)N2`, -2.72 ± 0.38%.
The result for `COc1ccc(-c2ccncc2)cc1C(N)=O` reads -4.48 ± 7.1%; that for `CCc1nn2ncccc2c1-c1ccnc(NC2CC2)n1`, -4.93 ± 3%.
With `CC(C)(C)c1cc(/C=C(\C#N)C(N)=S)cc(C(C)(C)C)c1O` [Tyrphostin AG 879 (AG 879)], the growth inhibition worked out at 72.8 ± 30%.
The result for `C#Cc1cccc(Nc2ncnc3cc(OCCOC)c(OCCO)cc23)c1` reads 19.2% and 5.86%; that for `CCCS(=O)(=O)Nc1ccc(F)c(C(=O)c2c[nH]c3ncc(-c4ccc(Cl)cc4)cc23)c1F` [Vemurafenib (PLX4032)], -29.7 ± 26%.
The result for `COc1cc2c(Oc3ccc(NC(=O)C4(C(=O)Nc5ccc(F)cc5)CC4)cc3F)ccnc2cc1OCCCN1CCOCC1` reads 80.2 ± 4.3%.
As for `COC(=O)c1ccc2c(c1)C(=Cc1cc(Br)c(O)c(Br)c1)C(=O)N2`, the figure is 12.4 ± 1.5%.
As to `NS(=O)(=O)c1ccc(N/N=C2\C(=O)Nc3ccc(C(=O)NCCCn4ccnc4)cc32)cc1`, the growth inhibition is -3.24 ± 3.3%.
The result for `COc1cc(N2CCN(C(C)C)CC2)ccc1Nc1nc(Nc2cccc3ncccc23)c2cc[nH]c2n1` reads -2.19 ± 2.3%; that for `CCc1cccc(CC)c1/C=C/c1cncc(C(=O)NC)c1`, 14.6 ± 2.7%.
As for `CC(=O)NCc1cccc(C#Cc2cncnc2Nc2ccc(OCc3cccc(F)c3)c(Cl)c2)c1`, the figure is -1.26 ± 2.3%; as for `C[C@@H](Oc1cc(-n2cnc3ccc(OCC4CCN(C)CC4)cc32)sc1C(N)=O)c1ccccc1Cl`, -2.37 ± 3%.
